# High-throughput results: PubChem, National Center for Advancing Translational Sciences (NCATS)
# DT40 TDP1 CPT: growth inhibition of DT40 Tdp1-/-;hTDP1 cells with camptothecin (screen for TDP1 inhibitors); chicken DT40 Tdp1-/-;hTDP1 cells + 20 nM CPT, ATP luminescence, 48 h; Potency, µM (highest dose often 46.2 µM), hits mostly inhibitors; 12% of 420,000 active; AID 686979; also: nearly all actives have a fitted effect of over 55% in size
#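 Chicken DT40 Tdp1-/- cells complemented with human TDP1, 400 cells/well, exposed to compounds plus 20 nM camptothecin for at least 48 h at 37 C; viability read as ATP content by CellTiter-Glo luminescence.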
# HT1080 IDH1KD tx: HT-1080 IDH1 knockdown cell toxicity (counter line) | HT-1080 IDH1 knockdown viability, ATP luminescence, 48 h | Potency, µM (doses to about 46.1 µM), hits mostly cytotoxic | 2% of 360,000 active | AID 686971
#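 Cytotoxicity counter-line: IDH1KD HT-1080, 48 h, CellTiter-Glo. Curves classed by r2, magnitude and activity.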
# HT1080NT lethal: kills 2HG-producing HT-1080-NT fibrosarcoma cells | HT-1080-NT fibrosarcoma viability, CellTiter-Glo ATP luminescence, 48 h | 1.6% of 360,000 active | AID 686970 | Potency, µM (top dose mostly 46.1 µM), actives largely listed as cytotoxic;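 also: NT is the 2HG producing partner of a matched IDH1 knockdown line; nearly all actives have a fitted effect of over 55% in size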
#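 HT-1080-NT; 750 cells/well; 5% FBS RPMI; 48 h compound, 37 degrees C; CellTiter-Glo luminescence; curve fitting and curve-class assignment.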
# DT40 TDP1 no CPT: qHTS for Inhibitors of human tyrosyl-DNA phosphodiesterase 1 (TDP1): qHTS in cells in absence of CPT. DT40 Tdp1-/- hTDP1 cells, no CPT, ATP luminescence, 48 h. Potency, µM (titrated, usually from 46.2 µM), usual class: inhibitors. 15% of 420,000 active. AID 686978, 2013; also: nearly all actives have a fitted effect of over 55% in size
#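 Growth kinetics read by CellTiter-Glo luminescence after ≥48 hr at 37 °C. Cells: DT40 Tdp1-/- stably carrying human TDP1, 400 per well, compound exposure in the absence of CPT (DMSO vehicle).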
# 12-LOX inh: blocks human arachidonate 12S-lipoxygenase. P18054. 1.1% of 580,000 active. purified 12hLO, xylenol orange hydroperoxide absorbance. Potency, µM (doses to about 108 µM), most hits filed as inhibitors
# Target sequence (P18054 whole entry, looked up): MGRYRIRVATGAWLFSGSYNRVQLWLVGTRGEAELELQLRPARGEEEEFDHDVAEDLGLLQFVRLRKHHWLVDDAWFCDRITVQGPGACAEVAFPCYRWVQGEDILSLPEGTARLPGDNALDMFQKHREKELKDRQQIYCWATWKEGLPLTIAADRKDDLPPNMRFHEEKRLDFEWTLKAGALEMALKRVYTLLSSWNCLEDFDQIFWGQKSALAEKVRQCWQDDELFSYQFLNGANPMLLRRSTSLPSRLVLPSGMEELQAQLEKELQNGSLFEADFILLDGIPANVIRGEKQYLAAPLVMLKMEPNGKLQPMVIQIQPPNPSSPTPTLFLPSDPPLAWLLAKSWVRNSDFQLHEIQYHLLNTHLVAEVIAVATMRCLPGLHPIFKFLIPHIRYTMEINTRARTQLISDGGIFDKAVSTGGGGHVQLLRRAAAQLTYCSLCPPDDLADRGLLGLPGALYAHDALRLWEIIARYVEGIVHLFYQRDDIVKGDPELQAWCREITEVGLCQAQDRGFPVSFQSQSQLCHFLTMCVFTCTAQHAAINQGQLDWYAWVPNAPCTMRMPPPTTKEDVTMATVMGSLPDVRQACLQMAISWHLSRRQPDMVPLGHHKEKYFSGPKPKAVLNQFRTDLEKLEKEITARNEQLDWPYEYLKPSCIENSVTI
#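 Purified human 12hLO at 150 nM in 25 mM Hepes, 0.01% Triton X-100, pH 7.0, preincubated 15 min at room temperature with compound. Reaction started with 40 uM arachidonic acid, 30 min at room temperature. Hydroperoxide measured by Fe-xylenol orange, 573/405 nm absorbance ratio.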
# IL-1B inflam inh: inhibitors of inflammasome signaling (IL-1 beta secretion); THP-1 LPS/ATP IL-1B secretion, AlphaLISA, 16 h; hits give low values; activity change, % at 57.5 µM; 4.7% of 360,000 active; in the data active = activity change below about -50%; inconclusive = mostly about -30% to -49%
#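 THP-1 cells pretreated 1 hr with compounds (up to 57.5 uM final), then stimulated with LPS (250 ng/mL final) plus ATP (1.25 mM final); secreted IL-1B measured by AlphaLISA after 16 hr, decreased signal indicating inhibition.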
# Hits are given with their value; - = inactive; ? = inconclusive; . = not tested or not shown. This excerpt belongs to a sample that is enriched for hits. Unless noted, calls follow the shape of the dose curve; as a rule, active = well fitted curve in the direction sought with a large enough effect; inconclusive = small, poorly fitted or top-dose-only effect, or another doubt; inactive = no such curve, though single readings can be large; an effect the other way counts as inactive or inconclusive.
SMILES,DT40 TDP1 CPT,HT1080 IDH1KD tx,HT1080NT lethal,DT40 TDP1 no CPT,12-LOX inh,IL-1B inflam inh
CC1CN(C(=O)N2CCC(C(=O)NCCC3=CCCCC3)CC2)c2ccccc2O1 (stereo unspecified),-,.,.,?,?,.
O=C(Oc1ccccc1/C=C\C(=O)c1cc2ccccc2o1)c1ccccc1,7.3µM,?,?,7.3µM,-,-
CCCCc1nn(CC(=O)N(C)Cc2ccc(C)o2)c(=O)n1CC,.,.,.,.,-,.
CCOC(=O)c1sc2nccc(N(C)C)c2c1N=CNOCc1c(F)cccc1Cl,?,-,-,23µM,?,-
O=c1cc(-c2ccccc2)nc2cc(-c3ccc(F)cc3)[nH]n12,7.3µM,?,?,6.5µM,-,-
Brc1ccccc1CN1CCN(Cc2c[nH]c3ccccc23)CC1,0.517µM,23.1µM,7.31µM,1.46µM,?,-103.1
CCCCCCSc1ccc([C@H]2N[C@@](CC(C)C)(C(=O)OC)[C@H]3C(=O)N(C)C(=O)[C@@H]23)cc1OC,?,-,-,18µM,-,-53
COc1cccc(C(=O)c2sc(NC(C)C)nc2N)c1,?,?,-,?,-,-107
Cc1ccc(S(=O)(=O)c2ccc([N+](=O)[O-])o2)cc1,0.033µM,2.6µM,7.3µM,0.18µM,-,-100
Cc1ccc(NC(=O)c2cccs2)cc1NC(=O)c1ccc(F)cc1,-,?,-,?,-,-60
CCOc1ccc(NC(=O)c2ccc3nccnc3c2)cc1,?,-,-,?,-,-
CCNc1nc(NCC)n2c(SCC(=O)Nc3ccc(CC)cc3)nnc2n1,21µM,-,-,?,.,-
CC1CC(N(C(=O)c2ccc(Cl)cc2)c2ccccc2)c2ccccc2N1C(=O)c1ccco1 (stereo unspecified),11.6µM,?,?,5.8µM,-,?
COCCNC(=O)C1CC(c2cccc(OC)c2)=NO1 (stereo unspecified),-,-,-,?,-,-
CN(C)CCN1C(=O)C2C(C(=O)Nc3cc(Cl)cc(Cl)c3)C3C=CC2(O3)C1C(=O)NC1CCCCC1 (stereo unspecified),-,-,-,-,-,-68
COc1ccc(C(=O)Nc2ccccc2-c2nc3ccccc3s2)c(OC)c1,18µM,.,.,16µM,-,.
CC(=O)Oc1cc(OC(C)=O)c2c(=O)cc(-c3ccc(OC(C)=O)c(OC(C)=O)c3)oc2c1,?,.,.,26.6µM,.,.
C=CCC[C@@H](Cc1ccc(F)cc1)C(=O)OC[C@@H](NC(=O)[C@@H](CC=C)CC(=O)N(CCO)Cc1ccccc1)c1ccccc1,15µM,?,21µM,26µM,-,-67
COC(=O)c1c(SCC(=O)Nc2cc(C)cc(C)c2)[nH]c2ccccc2c1=O,23.1µM,.,.,?,-,.
COc1ccc2nc(NS(=O)(=O)c3ccc(C)cc3)c(Nc3cc(Cl)ccc3OC)nc2c1,?,.,.,23µM,?,.
O=C(O)c1ccc(NC(=O)c2cc(-c3ccco3)nc3ccccc23)cc1,.,.,.,.,7.9µM,.
Cc1ccc(N2CCN(C(=O)c3c(C)oc4ncn(C)c(=O)c34)CC2)c(C)c1,-,.,.,-,-,.
CCCC(NC(=O)Cn1nnn(-c2ccccc2)c1=O)c1ccccc1 (stereo unspecified),.,.,.,.,-,.
CCCCN(C)C(=O)c1cccc2c(C)c(C)[nH]c12,.,.,.,.,-,.
CCOCCCNc1nc2c(c(=O)[nH]c(=O)n2C)n1CCC(C)C,.,.,.,.,-,.
SMILES,DT40 TDP1 CPT,HT1080 IDH1KD tx,HT1080NT lethal,DT40 TDP1 no CPT,12-LOX inh,IL-1B inflam inh
CCc1ccc(Nc2nc3c(S(=O)(=O)c4cccc(Cl)c4)nnn3c3ccsc23)cc1,6.5µM,.,.,4.6µM,-,.
CCc1nn(C(C)C(=O)N2CCN(c3cccc(C(F)(F)F)c3)CC2)c(=O)c2cc3occc3n12 (stereo unspecified),?,.,.,23.1µM,-,.
O=c1cc(CCl)[nH]c2nc3ccccc3n12,-,?,18.4µM,-,-,-56.2
O=C(NCC1CC1)c1cnc(N2CCN(Cc3cccc(F)c3)C2=O)s1,.,.,.,.,-,.
CCCn1nc(NC(=O)c2cccs2)c2cc3ccc(C)cc3nc21,?,-,-,?,-,-
CCOc1ccc(-c2c(C(=O)N/N=C(\C)c3cccs3)nnn2-c2nonc2N)cc1,-,-,-,-,-,-
COc1cccc(-c2nc(CS(=O)(=O)CC(=O)NCc3ccccc3)c(C)o2)c1,?,-,-,?,?,-
O=C(NC1CCCC1)c1cc(-c2ccc(Cl)c(Cl)c2)nc2ccccc12,.,.,.,.,-,.
CCN(CC)S(=O)(=O)c1cccc(NC(=O)CN2C(=O)NC3(CCOc4ccccc43)C2=O)c1 (stereo unspecified),16µM,-,-,?,-,-
